KCNH2 3.1 inh: qHTS for Inhibitors of KCHN2 3.1: Mutant qHTS; 0.95% of 340,000 active; activity change, % (tested at about 1.8 µM); Potassium voltage-gated channel subfamily H member 2, brain isoform KCNH2 3.1 (human); U2OS KCNH2 3.1, thallium flux FluxOr; stronger effect = lower value;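 active means maximum activity change below -70%; inconclusive means maximum activity change from -70% to -50%; inactive means maximum activity change above -50%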;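 further: thallium influx rate constant from kinetic fluorescence after stimulation buffer; on the % scale 0 is the no-effect control and ±100 the full control effect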
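FluxOr-based Tl+ influx in U2OS cells transduced with KCNH2 3.1 virus; rate constants normalized to DMSO controls.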
KCNH2 WT inh: qHTS for Inhibitors of KCHN2 3.1: Wildtype qHTS; Voltage-gated inwardly rectifying potassium channel KCNH2 (Homo sapiens), Q12809; U2OS, BacMam KCNH2, thallium flux FluxOr; stronger effect = lower value; activity change, % at 1.84 µM; 0.37% of 340,000 active; AID 720551, 2013;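 active means maximum activity change below -70%; inconclusive means maximum activity change between -70% and -50%; inactive means maximum activity change above -50%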; further: on the % scale 0 is the no-effect control and ±100 the full control effect
Target sequence (Q12809 whole entry, looked up): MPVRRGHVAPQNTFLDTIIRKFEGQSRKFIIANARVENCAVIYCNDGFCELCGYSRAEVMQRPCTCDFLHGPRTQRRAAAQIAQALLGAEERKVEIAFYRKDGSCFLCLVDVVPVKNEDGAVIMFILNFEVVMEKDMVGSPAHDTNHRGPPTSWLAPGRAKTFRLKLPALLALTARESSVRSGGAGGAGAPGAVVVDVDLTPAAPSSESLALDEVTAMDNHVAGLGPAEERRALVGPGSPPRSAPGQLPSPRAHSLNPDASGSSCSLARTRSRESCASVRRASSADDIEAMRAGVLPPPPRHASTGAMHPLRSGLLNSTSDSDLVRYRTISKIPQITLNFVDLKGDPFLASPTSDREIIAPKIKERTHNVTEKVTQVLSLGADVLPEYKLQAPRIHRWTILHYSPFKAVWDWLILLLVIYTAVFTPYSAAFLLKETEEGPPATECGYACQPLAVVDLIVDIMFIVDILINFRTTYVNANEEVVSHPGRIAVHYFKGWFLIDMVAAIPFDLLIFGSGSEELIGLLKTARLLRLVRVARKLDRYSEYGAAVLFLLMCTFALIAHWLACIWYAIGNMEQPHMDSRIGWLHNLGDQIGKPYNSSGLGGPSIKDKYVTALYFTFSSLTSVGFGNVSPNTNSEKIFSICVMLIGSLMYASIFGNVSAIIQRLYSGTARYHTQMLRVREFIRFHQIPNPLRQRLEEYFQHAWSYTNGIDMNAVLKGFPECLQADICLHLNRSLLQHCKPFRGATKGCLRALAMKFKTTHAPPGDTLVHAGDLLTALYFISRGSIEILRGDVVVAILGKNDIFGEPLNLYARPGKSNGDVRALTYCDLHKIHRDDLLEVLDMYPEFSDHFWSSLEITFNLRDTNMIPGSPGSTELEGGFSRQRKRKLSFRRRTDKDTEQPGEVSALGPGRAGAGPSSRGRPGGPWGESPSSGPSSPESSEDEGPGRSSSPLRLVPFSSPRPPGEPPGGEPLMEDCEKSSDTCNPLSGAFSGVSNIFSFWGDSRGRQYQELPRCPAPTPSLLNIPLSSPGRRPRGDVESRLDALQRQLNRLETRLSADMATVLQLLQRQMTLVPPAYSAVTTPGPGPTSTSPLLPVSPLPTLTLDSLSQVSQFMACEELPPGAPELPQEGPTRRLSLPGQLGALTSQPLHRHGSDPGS
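U2OS cells transduced with wild-type KCNH2 virus are loaded with FluxOr dye for 45 min, and thallium flux is measured in kinetic reads before and after stimulation buffer. Rate constants are normalized to DMSO controls.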
TRPML1 blocker: qHTS for Inhibitors of the Human Mucolipin Transient Receptor Potential 1 (TRPML1). TRPML1-inducible cells, Ca2+ dye fluorescence, FDSS; stronger effect = lower value; inhibition of EC80 agonist-evoked calcium signal. activity change, negative = inhibition, % (concentration not given with the values). 0.02% of 390,000 active. AID 624415, 2012; in the data active means activity change below about -50%; inconclusive means between about -30% and that limit;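 further: stimulus is agonist 54-4 at its EC80 concentration; on the % scale 0 is the no-effect control and ±100 the full control effect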
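TRPML1-DL cells, Tet-induced overnight (~16 h, 37 °C) at 1,500 cells/well, were loaded with Ca8 no-wash dye plus quencher for 45-90 min at room temperature. Compounds were pinned during FDSS kinetic reading; agonist 54-4 at EC80 (4 uM final) then added.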
PTAP TSG101 blk: qHTS Assay for Iinhibitors of HIV-1 Budding by Blocking the Interaction of PTAP/TSG101; Tumor susceptibility gene 101 protein (Homo sapiens), Q99816; Fluorescence polarization, FITC-PTAP peptide / Tsg101 binding; Potency, µM (doses to about 115 µM), without a hit: at the highest dose activity change, negative = inhibition, actives largely listed as inhibitors; 340,000 tested, under 10 active; AID 493005, 2010; active means well fitted inhibition curve with a large enough effect in the main read-out, with a control signal flat, not every such curve was filed as active; inconclusive means small, poorly fitted or top-dose-only effect, or effect the other way, or a change in a side signal; inactive means no such curve, though single readings can be large or run the other way; further: potency means the concentration at half of the fitted maximal effect; % of control where 0% means no effect
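Steps: Tsg101 binding domain dispensed (10 uM final), compounds pinned in DMSO, FITC-labeled PTAP-motif peptide added (50 nM final); after 20 min binding at room temperature, polarization measured.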
Glioma ERSR ind: qHTS for Inducers of the Endoplasmic Reticulum Stress Response (ERSR) in Human Glioma: qHTS. U87-MG GRP78 promoter luciferase reporter, 16 h. Potency, µM, without a hit: at the top dose activation, most hits filed as activators. 0.02% of 420,000 active; active means well fitted activation curve with a large enough effect; inconclusive means small, poorly fitted or top-dose-only effect; inactive means no such curve, though single readings can be large or run the other way; further: potency means the concentration at half of the fitted maximal effect; series mostly up to about 76 µM; % of control where 0% means no effect; nearly all actives have a fitted effect of over 35% in size
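Stably transfected U87-MG glioma cells carrying a GRP78-based luciferase sensor; 16 h compound incubation. Luminescence end-point read 10 min after Bright-Glo addition at room temperature.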
TRPML1 ag: qHTS for Agonists of the Human Mucolipin Transient Receptor Potential 1 (TRPML1). TRPML1-expressing cells, Ca2+ dye fluorescence, FDSS. activation, % (no concentration beside the values). 0.12% of 410,000 active; in the data active means activation above about 50%; inconclusive means mostly about 30% to 49%; further: 0% is about no effect
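Tet-induced TRPML1-DL cells, 1,500 per well, cultured overnight, were loaded with a no-wash Ca2+ dye for 45–90 min. Calcium fluorescence was recorded on the FDSS for 110 s after compound addition, before the EC80 agonist (4 uM 54-4) was added.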
* marks the source's active call; other numbers are inactive results; u = inconclusive; x = no result given. In the library only some 1% were active in any assay of this set; here they are far more common.

SMILES | KCNH2 3.1 inh | KCNH2 WT inh | TRPML1 blocker | PTAP TSG101 blk | Glioma ERSR ind | TRPML1 ag
CCCCCCCCCCCCCCCC(=O)O[C@H]1[C@@H](O)[C@@H](O)[C@@H]([C@H](NC(=O)[C@@H]2C[C@@H](CCC)CN2C)[C@H](C)Cl)O[C@@H]1SC | x | x | x | x | -1.7% | x
Cc1cc(C(=O)Nc2ccccc2-c2nc(CNC(=O)C3(C)CCCCC3)c(C)o2)c(C)o1 | x | x | x | x | -6.2% | x
O=C(CCCc1ccccc1)N1CCN(c2ccc([N+](=O)[O-])cc2)CC1 | -41.8 | -12.3 | 22.8 | -1.3% | 1.3% | 0.6
COc1cc(=O)n2c(c1C(=O)NC(C)c1ccco1)CCN(C(=O)c1ccccc1SC)CC2 (stereo not drawn) | x | x | x | x | -2.2% | x
O=C(CSc1nc2ccccc2[nH]1)NCc1ccccc1 | -20.2 | -2.0 | x | -1.7% | 7.8% | x
CCC(C(=O)c1ccc(O)cc1)c1ccccc1 (stereo not drawn) | -12.5 | -37.1 | 26.8 | -3.3% | 3.3% | -0.8
CC(=O)C[C@H]1c2cc(F)cc(F)c2S(=O)(=O)N1C1CCN(Cc2ccccc2)CC1 | x | x | x | x | -1.6% | -0.1
CCCCc1oc2ccc(NS(C)(=O)=O)cc2c1C(=O)c1ccc(OCCCN(CCCC)CCCC)cc1 | x | x | x | x | -11.2% | x
CCOC(=O)C1(CCc2ccccc2)CCN(Cc2ccccn2)CC1 | -74.0* | -26.2 | 3.3 | -1.4% | 4.5% | 0.7
CC1(C)SC2C(NC(=O)C(c3ccccc3)S(=O)(=O)O)C(=O)N2C1C(=O)O (stereo not drawn) | x | x | x | x | -4.4% | x
Cc1ccc(C)c(N2CCN(CCCNC(=O)Cn3cccc3C(=O)c3ccccc3C)CC2)c1 | -84.4* | -75.0* | 10.2 | 2.0% | -16.2% | 0.1
O=C1c2cc([N+](=O)[O-])ccc2-c2ncccc21 | -9.4 | 6.4 | -57.0* | -7.6% | -1.3% | 0.7
CCCCn1c2c(c(=N)c3c1CCC3)CCC2 | -21.8 | -47.5 | -7.4 | -2.8% | -6.9% | -0.4
O=C(NCCc1nc2ccccc2[nH]1)/C(=C/c1ccc2c(c1)OCO2)NC(=O)c1ccc(Cl)cc1Cl | -107.3* | -164.6* | 21.2 | -2.7% | -1.5% | -0.5
Cc1ccccc1C(=O)c1cccn1CC(=O)NCCN1CCN(c2cccc(C)c2C)CC1 | -78.7* | u | 30.1 | -1.4% | -7.4% | 0.2
COc1ccc(CCNc2ncnc3c2c(-c2ccccc2)cn3-c2ccc(F)cc2)cc1OC | x | x | -22.0 | x | -2.4% | 63.9*
O=C(CS(=O)(=O)Cc1ccccc1)NCCc1ccc(F)cc1 | -78.4* | 2.5 | -6.9 | -0.4% | 0.8% | 0.7
CCOC(=O)c1ccc(N2C(=O)CC(N3CCN(C/C=C/c4ccccc4)CC3)C2=O)cc1 (stereo not drawn) | -101.1* | -83.7* | -13.8 | -3.5% | -0.5% | -0.1
COc1cccc(CC(=O)Nc2nc(-c3ccc(F)c(F)c3)cs2)c1 | -93.5* | -3.9 | -11.8 | 0.5% | 3.2% | 1.7
COc1ccccc1CN(CC(=O)NCc1ccc(F)cc1)C(=O)c1csnn1 | -81.9* | -0.8 | -0.9 | 1.9% | -4.5% | -0.1
CCN1C(=O)[C@H]2[C@@H](c3ccc(Cl)cc3)N3C(=O)CN(CCOC)C(=O)[C@@]3(C)[C@H]2C1=O | 16.1 | 0.3 | -3.1 | 0.2% | -6.3% | -0.1
O=C(CN1CCN(S(=O)(=O)c2ccc(Br)s2)CC1)N1CCCCC1 | 12.9 | -226.8* | 8.9 | -3.4% | -4.7% | -0.1
S=c1[nH]nc(-c2cccnc2)n1/N=C/c1ccc(Br)s1 | -99.5* | -19.1 | 3.1 | 0.0% | -1.9% | -1.1
COc1cc2ncnc(NCCCN3CCOCC3)c2cc1OC | -79.0* | 10.3 | -14.5 | -0.6% | -3.1% | 0.8
O=C(Nc1ccccc1)/C(=C/c1ccc(F)cc1)NC(=O)c1ccco1 | -113.9* | 2.2 | 3.2 | 0.7% | -2.6% | -0.1
SMILES | KCNH2 3.1 inh | KCNH2 WT inh | TRPML1 blocker | PTAP TSG101 blk | Glioma ERSR ind | TRPML1 ag
Cn1cnnc1Sc1ccc(CN2CCOc3ccc(C4=Cc5ccccc5C4)cc3C2)o1 | x | x | x | x | -1.3% | x
O=C(Nc1ccccc1Cl)c1ccccc1Oc1ccc(C(F)(F)F)cc1[N+](=O)[O-] | -20.4 | 1.9 | -21.0 | -6.8% | 1.6% | 55.0*
Cc1cc(C)cc(NC(=S)N2CCC(NC(=O)C3CCCCC3)CC2)c1 | -9.5 | 8.4 | 26.0 | 0.3% | 2.4% | -0.2
Cc1cc(N2C3CCC2CC(O)(c2ccc(F)cc2)C3)nc(-c2ccccc2)n1 (stereo not drawn) | -71.8* | 10.7 | 27.7 | -3.5% | -2.2% | 3.9
COc1ccc(C(=O)N2CCN(c3ccc(NC(=O)c4cccs4)cc3)CC2)cc1 | -91.5* | 12.4 | 2.7 | 0.3% | -1.5% | 0.9
COc1cccc(-c2ccc(O)c(CNC(c3ccccc3)c3ccc(Cl)cc3)c2)n1 (stereo not drawn) | x | x | x | x | -3.6% | x
CCc1ccc(-c2nc(CN3CCC(C(=O)NCc4ccc(F)cc4)CC3)c(C)o2)cc1 | -107.1* | u | 2.7 | -1.4% | 1.1% | 2.0
Cc1ccc(N(CC(O)CN2CCCC2)S(=O)(=O)c2ccc(C)cc2)cc1 (stereo not drawn) | -104.5* | -47.5 | -3.9 | 2.2% | -5.4% | 1.2
CCn1nc(C(=O)OCC(=O)c2ccc(F)cc2)c2ccccc2c1=O | -25.6 | 7.0 | 4.2 | -1.3% | -3.4% | 0.9
Cc1ccc(NC(=O)c2cc3ccccc3oc2=N)cc1 | -3.9 | -2.4 | -25.4 | 0.7% | -7.4% | 1.3
COc1cccc(CN2CCC(N(CCc3ccccc3)Cc3ccccc3)CC2)c1OC | -90.7* | 20.0 | -15.3 | -1.1% | -7.2% | -0.1
Cc1cnc(-n2ncc(C(=O)NC(C)(C)CO)c2-c2cccs2)nc1-c1ccc(F)cc1 | x | x | x | x | -1.1% | x
COc1ccc(NC(=O)c2coc(=O)c3ccccc23)cc1OC | x | x | -16.1 | x | -0.1% | -0.8
Cc1ccccc1-c1nc(CN2CCC(C(=O)NCCC3=CCCCC3)CC2)c(C)o1 | -70.8* | -77.8* | 7.9 | -0.3% | -3.3% | 0.4
CC(C)(C)n1ncc2c(=O)n(Cc3cccc(C(F)(F)F)c3Cl)cnc21 | x | x | 2.2 | x | -0.1% | 2.3
O=C(Nc1nnc(S(=O)(=O)N2CCCC2)s1)c1ccccc1Cl | 4.5 | 18.4 | -5.4 | 0.5% | 0.2% | -0.7
N#Cc1cnn(-c2cccc(Cl)c2)c1N | -86.4* | -4.5 | 7.6 | -2.9% | 2.2% | 1.9
Cc1cccc2nc(CNC(=O)CN3Cc4cc(Cl)ccc4OC(C)C3)cn12 (stereo not drawn) | x | x | x | x | -3.7% | x
C#CCN(C1CCCC1)S(=O)(=O)C=C | x | x | x | x | -0.3% | -0.6

Bioassay records (PubChem BioAssay)
